The panel holds about 83,000 compounds, 20% with a hit somewhere; the sample as a whole holds those more often.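 Plates (96-well) were seeded with cells, treated with compound at one concentration, and incubated for 48 hours before percent growth was determined.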 The source made the active and inactive calls. The calls were made as follows: active = growth percent below 10; inactive = the rest.
system: COLO 205 colon; test: NCI-60 one-dose screen, 48 h (100 = growth as untreated, 0 = no growth, -100 = all killed); details: 10 µM

**Q.** CC(C)c1ccc(C(C)C(=O)N(CC2=C(C(C)c3ccccn3)c3ccccc3C2)C(C)C)cc1 (configuration not stated) was tested. Which growth did it give?
**A.** 35.7% (inactive)

**Q.** Which growth does the source give for CC(=O)N[C@H](C(=O)N[C@@H](CCCNC(=N)N)C(=O)N[C@@H](CCCCN)C(=O)N[C@@H](CCCNC(=N)N)C(=O)NC(C(=O)N[C@@H](CC(C)C)C(=O)N[C@@H](CCCNC(=N)N)C(=O)N[C@@]1(C)CCC/C=C\CCC[C@@](C)(C(=O)N[C@@H](CCCNC(=N)N)C(=O)N[C@@H](CCC(=O)O)C(=O)N[C@@H](CC(C)C)C(=O)N[C@H](C(=O)N[C@@H](CCC(=O)O)C(N)=O)C(C)C)NC(=O)[C@H](CCC(N)=O)NC(=O)[C@H](CC(C)C)NC(=O)[C@H](CC(C)C)NC1=O)[C@@H](C)O)C(C)C (some centres not stated) here?
**A.** -53% (active)

**Q.** COc1cc2c(cc1NC(=O)C(Cl)Cl)-c1ccc(NC(=O)C(Cl)Cl)cc1C2 was tested. Which growth did it give?
**A.** -86.5% (active)

**Q.** With CC1OC2CC(=O)OC2C2=C1C(=O)c1c(O)c3c(c(O)c1C2=O)C1CC(O)C3(O)C(C)O1 (configuration not stated) as the compound, how does the growth read?
**A.** -73.5% (active)

**Q.** How did the growth turn out when COc1cc(-c2csc(NC(=O)Nc3ccc(Cl)c(C(F)(F)F)c3)n2)cc(OC)c1OC was run?
**A.** -58.1% (active)

**Q.** How did the growth turn out when COc1cc2cc(Oc3ccc(NC(=O)Nc4ccc(C(F)(F)F)cc4)cc3)c(C)nc2cc1OC was run?
**A.** 40.4% (inactive)

**Q.** How did the growth turn out when COc1ccc(/C=C/C(=O)C(=O)/C=C/c2ccc(OC)c(OC)c2)cc1OC was run?
**A.** -20.8% (active)

From PubChem BioAssay (NCI)
